Inconclusive results are not listed. Where a call stands in place of a potency, no number is given. The source made the active and inactive calls. The call rests on the fitted dose curve; in most records, active means well fitted cell-killing curve with a large enough effect; inconclusive means small, poorly fitted or top-dose-only effect; inactive means flat fitted curve, though single readings scatter.
Potency means the concentration at half of the fitted maximal effect.

A short description of the assay: Cell Viability - LYMP2-025 (AID 976). The following applies: LYMP2-025 lymphoblastoid cell viability; series mostly up to 92.2 µM. An excerpt: NIH Chemical Genomics Center [NCGC]
NIH Molecular Libraries Screening Centers Network [MLSCN]
National Institutes of Environmental Health Sciences [NIEHS]
National Toxicology Program [NTP]
We have developed a 1536-well cell-based assay for quantitative high throughput screening (qHTS) against a number of cell lines to determine in vitro cytotoxicity of small molecules. This particular assay uses a human lymphoblastoid cell line (LYMP2-025) purchased from Coriell Institute for Medical Research.
NCGC Assay Protocol Summary:
The CellTiter-Glo luminescent cell viability assay (Promega) is a homogeneous method to measure the number of viable cells in culture. The end point readout of this assay is based on quantitation of intracellular ATP, an indicator of metabolic activity, using the luciferase reaction. Luciferase catalyzes the oxidation of beetle Luciferin to oxyluciferin and light in the presence of ATP. The luminescent signal is proportional to amount of ATP present.
Using the CellTiter-Glo luminescent cell viability assay, the amount of cellular ATP was measured in the lymphoblastoid cell line with complete culture medium following compound treatment for 24 hours. The assay was performed in opaque white Kalypsys 1536-well plates. In the screen, tetraoctylammonium bromide was used as positive control. Library compounds were measured for their ability to cause acute toxicity in the cell line, as reflected by a decrease in intracellular ATP levels, in a concentration-dependent manner. […] AC50 values were determined from concentration-response data modeled with the standard Hill equation.
qHTS protocol for CellTiter Glo lymphoblastoid cellular assay
[Step] [Parameter] [Value] [Description]
1. Reagent; 5 uL; 2500 lymphoblastoid cells/well
2. Time; 5 hr; 37 C incubation
4. Controls; 23 nL; Tetraoctylammonium bromide 6.4pM to 92 uM
5. Time; 24 hr; 37 C incubation
6. Reagent; 5 uL; CellTiter Glo reagent
7. Time; 30 min; Room Temperature
8. Detection; Luminescence; Viewlux plate reader
Keywords: cell viability, cytotoxicity, lymphoblastoid cell line, luminescence, NTPHTS, NTPHTS_NCGC, NIEHS, DSSTox, MLSMR, MLSCN, NIH Roadmap, qHTS, NCGC
As to `c1ccc(SCCSc2ccccc2)cc1`, the Potency result was “inactive”. With `O=C(OCC1CO1)C1CCCCC1C(=O)OCC1CO1` (stereo not given), the Potency entry was “inactive”. As to `O=[N+]([O-])c1ccc(F)cc1F`, the Potency result is “inactive”. Next, `Cc1ccc(C(=O)O)cc1[N+](=O)[O-]`: “inactive”; `O=c1[nH]ncc2ccccc12`: “inactive”. Consider `CCCCC(CC)COCCCN` (stereo not given), for which the Potency result is “inactive”. With `CC(C)(C)C(=O)C1C(=O)c2ccccc2C1=O` the entry was “inactive”. With `C[C@@H]1CC2(OC(O)[C@]3(C)O[C@H]23)O[C@H]2C[C@@]3(C)[C@@H]4CC[C@H]5C(C)(C)C(O[C@@H]6OC[C@@H](O)[C@H](O)[C@H]6O)CC[C@@]56C[C@@]46CC[C@]3(C)[C@@H]12` (stereo not given in full) the entry was “inactive”. As to `CCCCCCN`, the Potency entry is “inactive”. As for `Oc1c(Cl)cc(Cl)c(Cl)c1Cl`, the Potency result was “inactive”. `Cc1ccc(N)cc1[N+](=O)[O-]`: the Potency result is “inactive”. Take `C=Cc1cccc(C)c1`: the Potency result was “inactive”. Regarding `C=CC(=O)OCCCCCCOC(=O)C=C`, the Potency was 50.1 µM (active). With `Cc1ccc2ccc3cccc4ccc1c2c34` the entry was “inactive”; with `C=C(C#N)C(=O)OCC`, “inactive”. For `CCCCCCCCC1CO1` (stereo not given), the Potency result was “inactive”. Next, `O=[N+]([O-])c1cc(N(CCO)CCO)ccc1NCCO`: “inactive”. With `CC(=O)Nc1cccc(C)c1` the entry was “inactive”; with `C=CC(=O)CC`, “inactive”. Consider `Nc1ccccc1O`, for which the Potency entry is “inactive”. With `CC(=O)OC(C(=O)c1ccccc1)c1ccccc1` (stereo not given) the entry was “inactive”; with `O=C(O)c1cc(N=Nc2ccc([N+](=O)[O-])cc2)ccc1O`, “inactive”. Next, `Cc1cccnc1`: “inactive”. With `Brc1cc(Oc2cc(Br)c(Br)c(Br)c2Br)c(Br)c(Br)c1Br` the entry was “inactive”. `Nc1ccc2c(c1)C(=O)c1ccccc1C2=O`: the Potency result was “inactive”.

Take `CC(=O)c1ccc(Cl)c(Cl)c1Cl`: the Potency result was “inactive”. Next, `CC(=O)CC(=O)Nc1ccccc1`: “inactive”. Next, `c1ccc(Nc2cccc3ccccc23)cc1`: “inactive”. Next, `OCC(CBr)(CBr)CBr`: “inactive”; `CC(=O)OC1CC(C)OC(C)O1` (stereo not given): “inactive”. As for `CCN(CC)c1ccc(N)cc1`, the Potency result is “inactive”.

Turning to `Nc1cc(C(=O)O)c(O)c(S(=O)(=O)O)c1`, the Potency entry was “inactive”. On to `c1ccc(COCc2ccccc2)cc1`, for which the Potency entry is “inactive”. On to `Nc1ccc(-c2ccc(N)c(O)c2)cc1O`, for which the Potency entry was “inactive”. For the compound `C=CC(C)(O)CCCC(C)CCCC(C)CCCC(C)C` (stereo not given), the Potency entry is “inactive”. Next, `CCOc1ccc2nc(N)sc2c1`: “inactive”.

Take `c1ccc2ncccc2c1`: the Potency entry is “inactive”. `OC1CCCCC1`: the Potency result was “inactive”. Turning to `CC(C)S`, the Potency result is “inactive”. Next, `Oc1cc(Cl)cc(Cl)c1Cl`: “inactive”.

Values taken from PubChem BioAssay (NCATS).
